According to article PMC7862700, “An all-to-all approach to the identification of sequence-specific readers for epigenetic DNA modifications on cytosine”:

Tests used:
Assay in all cases: DAPPL (digital affinity profiling via proximity ligation, sequencing); 10 mM Tris-HCl pH 7.5, 50 mM NaCl, 1 mM DTT, 4% glycerol, room temperature, 30 min; GST-TFs on glutathione beads, 16-mer random dsDNA library, 0.1% formaldehyde crosslink after washing; high values mean tight binding
Details in all cases: protein: recombinant; tags: N-terminal GST; dsDNA, one strand shown
FEV = target: T1, FEV (Homo sapiens, UniProt Q99581 1-238)
T1 sequence: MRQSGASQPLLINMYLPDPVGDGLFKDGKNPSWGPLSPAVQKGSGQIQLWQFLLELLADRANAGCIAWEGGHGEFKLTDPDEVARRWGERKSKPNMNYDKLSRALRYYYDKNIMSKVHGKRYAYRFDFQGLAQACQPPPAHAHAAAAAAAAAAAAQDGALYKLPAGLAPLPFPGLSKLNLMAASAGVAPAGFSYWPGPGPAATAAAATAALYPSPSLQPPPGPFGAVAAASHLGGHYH
Procedure, shortened: (§1)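 After expression in yeast as GST fusions, human transcription factors were bound to glutathione beads, DNA-barcoded and mixed with a tag-only sample. The pools were incubated with 200 nmole of a 16-mer random double-stranded DNA library in Tris/NaCl/DTT/glycerol buffer (30 min, room temperature), washed and crosslinked with 0.1% formaldehyde. Proximity ligation with BsaI/T4 ligase ran for 1 h at 37 °C, before PCR amplification and sequencing on an Illumina NextSeq500. Binding signal is a hexamer's read frequency for a factor divided by its frequency for the tag-only sample.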

ETV5 = ETV5 (Homo sapiens, UniProt P41161 1-510)
Chain of ETV5 (P41161 whole entry): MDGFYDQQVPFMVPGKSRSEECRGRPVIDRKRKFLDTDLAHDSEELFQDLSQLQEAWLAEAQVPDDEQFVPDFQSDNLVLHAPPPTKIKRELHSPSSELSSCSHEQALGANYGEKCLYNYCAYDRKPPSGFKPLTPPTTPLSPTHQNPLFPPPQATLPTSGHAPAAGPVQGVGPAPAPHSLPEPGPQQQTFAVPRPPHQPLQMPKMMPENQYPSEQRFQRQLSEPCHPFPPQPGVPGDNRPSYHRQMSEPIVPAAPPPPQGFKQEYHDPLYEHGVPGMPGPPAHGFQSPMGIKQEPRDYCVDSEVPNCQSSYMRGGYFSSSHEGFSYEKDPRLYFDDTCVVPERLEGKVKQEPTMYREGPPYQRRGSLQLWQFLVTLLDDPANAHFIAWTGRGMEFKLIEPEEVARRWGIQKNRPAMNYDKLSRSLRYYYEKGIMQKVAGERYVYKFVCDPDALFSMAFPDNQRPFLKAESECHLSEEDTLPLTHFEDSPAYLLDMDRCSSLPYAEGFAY
Procedure, shortened: as §1

SPIC = target: T2, SPIC (Homo sapiens, UniProt Q8N5J4 1-248)
T2 sequence: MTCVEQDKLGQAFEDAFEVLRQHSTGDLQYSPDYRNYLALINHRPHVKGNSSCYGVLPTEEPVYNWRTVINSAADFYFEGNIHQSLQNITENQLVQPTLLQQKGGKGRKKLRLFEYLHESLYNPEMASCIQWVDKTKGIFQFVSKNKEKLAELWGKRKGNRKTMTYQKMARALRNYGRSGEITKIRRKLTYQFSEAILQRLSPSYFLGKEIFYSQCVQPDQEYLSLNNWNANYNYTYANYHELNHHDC
Procedure, shortened: as §1

ELF4 = ELF4 (Homo sapiens, UniProt Q99607 1-663)
Chain of ELF4 (Q99607 whole entry): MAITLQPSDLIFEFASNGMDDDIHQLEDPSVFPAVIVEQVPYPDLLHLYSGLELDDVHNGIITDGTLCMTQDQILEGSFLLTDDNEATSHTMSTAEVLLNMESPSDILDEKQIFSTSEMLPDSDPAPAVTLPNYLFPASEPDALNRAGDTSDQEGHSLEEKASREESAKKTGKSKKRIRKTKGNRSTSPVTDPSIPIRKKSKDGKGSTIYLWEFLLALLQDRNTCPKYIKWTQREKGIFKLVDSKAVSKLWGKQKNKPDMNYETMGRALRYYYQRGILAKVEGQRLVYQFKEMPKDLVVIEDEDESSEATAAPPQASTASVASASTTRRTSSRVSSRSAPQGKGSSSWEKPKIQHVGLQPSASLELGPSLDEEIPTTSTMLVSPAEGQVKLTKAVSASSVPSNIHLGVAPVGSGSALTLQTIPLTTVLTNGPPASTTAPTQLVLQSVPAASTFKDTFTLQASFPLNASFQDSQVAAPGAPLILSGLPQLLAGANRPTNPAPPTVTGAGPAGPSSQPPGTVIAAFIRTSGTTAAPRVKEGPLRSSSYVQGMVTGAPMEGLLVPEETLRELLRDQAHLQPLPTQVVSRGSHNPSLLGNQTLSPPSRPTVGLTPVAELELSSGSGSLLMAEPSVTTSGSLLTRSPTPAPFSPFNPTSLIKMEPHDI
Procedure, shortened: as §1

ELK4 = target: T3, ELK4 (Homo sapiens, UniProt P28324-2 1-405)
T3 sequence: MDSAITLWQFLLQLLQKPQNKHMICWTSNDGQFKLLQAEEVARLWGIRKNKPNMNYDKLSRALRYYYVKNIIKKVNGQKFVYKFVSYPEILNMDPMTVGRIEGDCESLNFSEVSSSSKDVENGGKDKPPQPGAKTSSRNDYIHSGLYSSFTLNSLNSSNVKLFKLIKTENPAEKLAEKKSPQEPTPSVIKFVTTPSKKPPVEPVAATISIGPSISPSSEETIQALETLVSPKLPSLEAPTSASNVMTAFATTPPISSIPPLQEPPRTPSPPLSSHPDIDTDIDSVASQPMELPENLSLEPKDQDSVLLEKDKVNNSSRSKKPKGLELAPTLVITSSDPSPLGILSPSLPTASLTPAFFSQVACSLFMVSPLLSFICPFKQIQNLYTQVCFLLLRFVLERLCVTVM
Procedure, shortened: as §1

ETV2 = target: T4, ETV2 (Homo sapiens, UniProt O00321 1-342)
T4 sequence: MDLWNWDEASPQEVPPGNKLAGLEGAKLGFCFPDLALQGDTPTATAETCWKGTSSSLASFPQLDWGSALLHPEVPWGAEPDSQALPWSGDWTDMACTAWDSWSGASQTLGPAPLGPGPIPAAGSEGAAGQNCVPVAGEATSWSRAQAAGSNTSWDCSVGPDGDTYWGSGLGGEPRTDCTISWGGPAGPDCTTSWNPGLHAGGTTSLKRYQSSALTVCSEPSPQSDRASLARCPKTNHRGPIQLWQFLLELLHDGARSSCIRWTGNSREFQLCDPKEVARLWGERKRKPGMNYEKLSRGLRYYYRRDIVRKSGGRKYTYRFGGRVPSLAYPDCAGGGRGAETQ
Procedure, shortened: as §1

ELF3 = target: T5, ELF3 (Homo sapiens, UniProt P78545 1-371)
T5 sequence: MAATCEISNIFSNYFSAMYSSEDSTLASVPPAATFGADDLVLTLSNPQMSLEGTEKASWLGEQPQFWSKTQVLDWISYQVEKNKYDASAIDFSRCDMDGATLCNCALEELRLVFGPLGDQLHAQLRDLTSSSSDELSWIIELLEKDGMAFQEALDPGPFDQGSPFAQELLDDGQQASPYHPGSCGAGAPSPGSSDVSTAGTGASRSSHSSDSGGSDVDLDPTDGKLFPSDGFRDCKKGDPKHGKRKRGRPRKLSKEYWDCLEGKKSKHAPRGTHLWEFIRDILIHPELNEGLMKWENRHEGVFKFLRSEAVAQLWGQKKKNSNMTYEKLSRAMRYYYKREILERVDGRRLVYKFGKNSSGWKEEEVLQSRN
Procedure, shortened: as §1

ETV1 = ETV1 (Homo sapiens, UniProt P50549 1-477)
Chain of ETV1 (P50549 whole entry): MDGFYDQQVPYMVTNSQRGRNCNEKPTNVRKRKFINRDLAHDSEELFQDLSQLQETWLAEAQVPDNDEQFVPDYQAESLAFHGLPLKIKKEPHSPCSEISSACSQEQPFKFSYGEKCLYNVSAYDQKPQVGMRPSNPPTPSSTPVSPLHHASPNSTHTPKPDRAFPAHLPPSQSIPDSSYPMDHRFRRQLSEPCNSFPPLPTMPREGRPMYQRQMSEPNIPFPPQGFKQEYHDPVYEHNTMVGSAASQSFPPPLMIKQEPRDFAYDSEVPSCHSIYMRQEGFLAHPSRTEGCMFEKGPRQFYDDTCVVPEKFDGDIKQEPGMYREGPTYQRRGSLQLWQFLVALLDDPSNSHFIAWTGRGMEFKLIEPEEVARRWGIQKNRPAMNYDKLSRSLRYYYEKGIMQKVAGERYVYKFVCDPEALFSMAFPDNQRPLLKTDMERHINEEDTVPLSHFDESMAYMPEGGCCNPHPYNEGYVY
Procedure, shortened: as §1

ERF = target: T6, ERF (Homo sapiens, UniProt P50548 1-548)
T6 sequence: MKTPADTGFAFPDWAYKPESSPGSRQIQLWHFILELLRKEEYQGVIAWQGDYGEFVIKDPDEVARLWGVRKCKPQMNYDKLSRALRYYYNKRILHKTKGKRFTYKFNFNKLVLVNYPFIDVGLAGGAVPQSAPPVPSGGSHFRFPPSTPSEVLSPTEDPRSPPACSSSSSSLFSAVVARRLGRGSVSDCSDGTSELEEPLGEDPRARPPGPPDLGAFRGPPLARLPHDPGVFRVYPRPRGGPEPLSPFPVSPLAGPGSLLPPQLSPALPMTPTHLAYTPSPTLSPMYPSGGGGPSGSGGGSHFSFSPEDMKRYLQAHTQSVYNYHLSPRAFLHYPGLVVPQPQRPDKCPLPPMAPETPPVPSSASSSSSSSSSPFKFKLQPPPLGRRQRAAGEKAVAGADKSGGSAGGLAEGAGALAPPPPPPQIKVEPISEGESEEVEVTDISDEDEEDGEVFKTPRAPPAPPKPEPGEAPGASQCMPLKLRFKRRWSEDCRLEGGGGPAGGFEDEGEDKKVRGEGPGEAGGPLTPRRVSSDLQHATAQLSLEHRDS
Procedure, shortened: as §1

ETV3L = target: T7, ETV3L (Homo sapiens, UniProt Q6ZN32 1-361)
T7 sequence: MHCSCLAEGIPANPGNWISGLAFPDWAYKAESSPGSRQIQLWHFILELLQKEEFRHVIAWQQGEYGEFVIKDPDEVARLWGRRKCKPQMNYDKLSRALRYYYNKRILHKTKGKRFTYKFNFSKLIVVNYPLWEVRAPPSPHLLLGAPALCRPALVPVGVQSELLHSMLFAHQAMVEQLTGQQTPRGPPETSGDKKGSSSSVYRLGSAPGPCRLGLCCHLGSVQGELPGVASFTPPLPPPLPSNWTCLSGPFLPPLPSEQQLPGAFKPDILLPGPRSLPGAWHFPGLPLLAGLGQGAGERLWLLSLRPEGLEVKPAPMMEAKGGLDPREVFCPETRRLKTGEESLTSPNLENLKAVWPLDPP
Procedure, shortened: as §1

ETS2 = target: T8, ETS2 (Homo sapiens, UniProt P15036 1-469)
T8 sequence: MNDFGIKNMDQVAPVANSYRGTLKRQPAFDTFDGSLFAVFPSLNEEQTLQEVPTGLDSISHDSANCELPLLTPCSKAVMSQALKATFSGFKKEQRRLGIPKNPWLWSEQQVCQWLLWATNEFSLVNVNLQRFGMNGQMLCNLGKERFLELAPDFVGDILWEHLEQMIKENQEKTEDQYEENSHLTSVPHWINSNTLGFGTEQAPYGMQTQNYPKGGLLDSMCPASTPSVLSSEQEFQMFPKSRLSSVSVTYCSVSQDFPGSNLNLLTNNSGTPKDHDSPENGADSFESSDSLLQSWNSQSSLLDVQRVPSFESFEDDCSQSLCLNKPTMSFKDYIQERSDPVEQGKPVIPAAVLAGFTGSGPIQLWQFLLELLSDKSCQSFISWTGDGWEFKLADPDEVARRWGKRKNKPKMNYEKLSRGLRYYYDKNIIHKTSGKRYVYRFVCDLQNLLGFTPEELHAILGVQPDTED
Procedure, shortened: as §1

SPDEF = target: T9, SPDEF (Homo sapiens, UniProt O95238 1-335)
T9 sequence: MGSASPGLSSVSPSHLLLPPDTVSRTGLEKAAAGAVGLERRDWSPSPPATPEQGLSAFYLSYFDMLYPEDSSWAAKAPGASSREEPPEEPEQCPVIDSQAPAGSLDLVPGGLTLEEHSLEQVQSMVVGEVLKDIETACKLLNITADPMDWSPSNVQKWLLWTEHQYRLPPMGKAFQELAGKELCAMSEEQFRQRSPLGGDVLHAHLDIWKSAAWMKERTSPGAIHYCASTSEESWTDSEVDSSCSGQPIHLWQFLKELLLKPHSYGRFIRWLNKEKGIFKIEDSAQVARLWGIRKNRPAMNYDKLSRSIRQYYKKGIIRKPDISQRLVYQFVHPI
Procedure, shortened: as §1

ETV7 = target: T10, ETV7 (Homo sapiens, UniProt Q9Y603 1-341)
T10 sequence: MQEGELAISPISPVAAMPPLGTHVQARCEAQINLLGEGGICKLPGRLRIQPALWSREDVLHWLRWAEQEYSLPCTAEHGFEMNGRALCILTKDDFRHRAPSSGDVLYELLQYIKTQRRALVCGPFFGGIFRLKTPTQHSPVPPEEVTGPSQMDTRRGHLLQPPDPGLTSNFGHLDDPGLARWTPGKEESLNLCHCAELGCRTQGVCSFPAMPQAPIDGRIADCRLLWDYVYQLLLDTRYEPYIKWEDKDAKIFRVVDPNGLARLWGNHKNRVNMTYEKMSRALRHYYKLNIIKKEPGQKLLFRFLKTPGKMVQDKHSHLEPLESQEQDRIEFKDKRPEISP
Procedure, shortened: as §1

ELF5 = target: T11, ELF5 (Homo sapiens, UniProt Q9UKW6-2 1-255)
T11 sequence: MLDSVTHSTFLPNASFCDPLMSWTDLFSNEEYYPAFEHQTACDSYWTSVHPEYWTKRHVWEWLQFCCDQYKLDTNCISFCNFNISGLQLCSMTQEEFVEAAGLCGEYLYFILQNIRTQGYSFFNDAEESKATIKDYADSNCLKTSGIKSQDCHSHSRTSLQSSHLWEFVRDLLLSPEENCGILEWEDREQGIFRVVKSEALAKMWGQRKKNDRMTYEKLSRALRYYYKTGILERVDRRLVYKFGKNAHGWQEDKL
Procedure, shortened: as §1

ETV3 = target: T12, ETV3 (Homo sapiens, UniProt P41162-2 1-143)
T12 sequence: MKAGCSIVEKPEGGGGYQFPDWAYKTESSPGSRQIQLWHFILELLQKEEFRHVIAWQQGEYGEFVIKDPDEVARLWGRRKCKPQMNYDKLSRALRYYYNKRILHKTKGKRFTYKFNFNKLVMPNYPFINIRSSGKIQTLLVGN
Procedure, shortened: as §1

ETV6 = ETV6 (Homo sapiens, UniProt P41212 1-452)
Chain of ETV6 (P41212 whole entry): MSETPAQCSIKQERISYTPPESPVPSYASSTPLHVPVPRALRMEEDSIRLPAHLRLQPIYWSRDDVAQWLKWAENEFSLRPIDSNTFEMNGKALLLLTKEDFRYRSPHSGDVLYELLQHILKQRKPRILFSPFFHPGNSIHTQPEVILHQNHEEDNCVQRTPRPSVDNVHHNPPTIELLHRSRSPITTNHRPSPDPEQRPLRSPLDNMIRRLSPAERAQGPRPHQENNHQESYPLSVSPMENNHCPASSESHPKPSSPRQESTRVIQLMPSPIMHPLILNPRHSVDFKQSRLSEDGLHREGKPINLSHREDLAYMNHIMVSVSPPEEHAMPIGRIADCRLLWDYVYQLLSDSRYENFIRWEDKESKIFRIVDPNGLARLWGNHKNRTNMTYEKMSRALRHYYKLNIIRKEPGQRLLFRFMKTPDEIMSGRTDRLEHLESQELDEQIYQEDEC
Procedure, shortened: as §1

| Sequence | binding signal (FEV) | binding signal (ETV5) | binding signal (SPIC) | binding signal (ELF4) | binding signal (ELK4) | binding signal (ETV2) | binding signal (ELF3) | binding signal (ETV1) | binding signal (ERF) | binding signal (ETV3L) | binding signal (ETS2) | binding signal (SPDEF) | binding signal (ETV7) | binding signal (ELF5) | binding signal (ETV3) | binding signal (ETV6) |
| --- | --- | --- | --- | --- | --- | --- | --- | --- | --- | --- | --- | --- | --- | --- | --- | --- |
| GTTCAT | 1.1 fold enrichment (6-mer frequency, TF over GST control) | 1.16 fold enrichment (6-mer frequency, TF over GST control) | 1.15 fold enrichment (6-mer frequency, TF over GST control) | 1.18 fold enrichment (6-mer frequency, TF over GST control) | 1.2 fold enrichment (6-mer frequency, TF over GST control) | 1.01 fold enrichment (6-mer frequency, TF over GST control) | 1.04 fold enrichment (6-mer frequency, TF over GST control) | 1.12 fold enrichment (6-mer frequency, TF over GST control) | 1.11 fold enrichment (6-mer frequency, TF over GST control) | 1.16 fold enrichment (6-mer frequency, TF over GST control) | 1.16 fold enrichment (6-mer frequency, TF over GST control) | 1.18 fold enrichment (6-mer frequency, TF over GST control) | 1.05 fold enrichment (6-mer frequency, TF over GST control) | 1.1 fold enrichment (6-mer frequency, TF over GST control) | 1.1 fold enrichment (6-mer frequency, TF over GST control) | 1.17 fold enrichment (6-mer frequency, TF over GST control) |
| AGCAGC | 1.12 fold enrichment (6-mer frequency, TF over GST control) | 1.18 fold enrichment (6-mer frequency, TF over GST control) | 1.11 fold enrichment (6-mer frequency, TF over GST control) | 1.14 fold enrichment (6-mer frequency, TF over GST control) | 1.05 fold enrichment (6-mer frequency, TF over GST control) | 1.07 fold enrichment (6-mer frequency, TF over GST control) | 1.08 fold enrichment (6-mer frequency, TF over GST control) | 1.17 fold enrichment (6-mer frequency, TF over GST control) | 1.08 fold enrichment (6-mer frequency, TF over GST control) | 1.09 fold enrichment (6-mer frequency, TF over GST control) | 1.2 fold enrichment (6-mer frequency, TF over GST control) | 1.02 fold enrichment (6-mer frequency, TF over GST control) | 1.19 fold enrichment (6-mer frequency, TF over GST control) |  | 1.08 fold enrichment (6-mer frequency, TF over GST control) | 1.04 fold enrichment (6-mer frequency, TF over GST control) |
| CAATAG |  | 1.11 fold enrichment (6-mer frequency, TF over GST control) | 1.07 fold enrichment (6-mer frequency, TF over GST control) | 1.09 fold enrichment (6-mer frequency, TF over GST control) | 1.15 fold enrichment (6-mer frequency, TF over GST control) | 1.01 fold enrichment (6-mer frequency, TF over GST control) | 1.2 fold enrichment (6-mer frequency, TF over GST control) | 1.02 fold enrichment (6-mer frequency, TF over GST control) | 1.21 fold enrichment (6-mer frequency, TF over GST control) | 1.02 fold enrichment (6-mer frequency, TF over GST control) | 1.08 fold enrichment (6-mer frequency, TF over GST control) | 1.08 fold enrichment (6-mer frequency, TF over GST control) | 1.11 fold enrichment (6-mer frequency, TF over GST control) |  | 1.09 fold enrichment (6-mer frequency, TF over GST control) | 1.12 fold enrichment (6-mer frequency, TF over GST control) |
